Measured values as given in PubChem BioAssay.
Values without a mark were called inactive. Entries that show only a call come without a potency. For part of these data: Potency and affinity values are given separately. Active and inactive are the calls of the source. Unless noted, no rule for the calls is given here.

Columns and labels:
[1] = antimalarial activity against Dd2 strain (AID 2302;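 active = growth inhibition above 50% at the single 2 µM test dose, taken to imply half-maximal potency below 2 µM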); settings: P. falciparum Dd2 in RBCs, LDH growth readout, 72 h; at 2 µM; stronger effect = higher value
[2] = HepG2 cytotoxicity, primary screen, cytotoxicity control for P. falciparum antimalarial project, cell-based, ATP luminescence (AID 2303;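 active = inhibition above 50%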); settings: HepG2 viability, 24-48 h, at 10 µM, stronger effect = higher value
[3] = molecular target: L-lactate dehydrogenase (Plasmodium falciparum (isolate CDC / Honduras)) (UniProt Q27743); assay: PfLDH activity inhibition – cell lysate, 3D7 strain, counter-screen for P. falciparum growth inhibition project (AID 2304); settings: P. falciparum 3D7 crude extract, LDH APAD/NBT absorbance; at 2 µM; stronger effect = higher value
[4] = inhibition of 3D7 malaria parasite growth – strain 3D7 (AID 2306); settings: P. falciparum 3D7 erythrocytic growth, LDH absorbance, 72 h; at 2 µM; stronger effect = higher value
[5] = molecular target: Calcium-dependent protein kinase 1 (Plasmodium falciparum (isolate 3D7)) (UniProt P62344); assay: PfCDPK1 kinase inhibitors, biochemical, TCAMS library (AID 1159585; cut-off not given, nearly all actives have IC50 up to about 0.98 µM;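 also: inhibitors leave more ATP so luminescence rises with inhibition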); settings: recombinant PfCDPK1, Kinase-Glo ATP depletion luminescence
[6] = molecular target: Plasmodium falciparum protein kinase 6 (PK6, PF3D7_1337100) (UniProt Q8IDW1); assay: PfPK6 kinase inhibitors, biochemical, TCAMS library (AID 1159586); settings: recombinant PfPK6, Kinase-Glo ATP depletion luminescence
[7] = molecular target: Protein kinase 7 (PK7), Plasmodium falciparum 3D7 (PF3D7_0213400) (UniProt Q7YTF7); assay: inhibition of Plasmodium PK7 catalytic activity – biochemical, TCAMS antimalarial set, Kinase-Glo luminescence (AID 1159587); settings: recombinant PfPK7, Kinase-Glo ATP depletion luminescence
[8] = molecular target: Calcium-dependent protein kinase 4 (Plasmodium falciparum (isolate 3D7)) (UniProt Q8IBS5); assay: PfCDPK4 kinase inhibitors, biochemical, TCAMS library (AID 1159588; cut-off not given, nearly all actives have IC50 up to about 0.91 µM); settings: recombinant PfCDPK4, Kinase-Glo ATP depletion luminescence
Calcium-dependent protein kinase 4 (Plasmodium falciparum (isolate 3D7)), sequence (Q8IBS5 whole entry, looked up): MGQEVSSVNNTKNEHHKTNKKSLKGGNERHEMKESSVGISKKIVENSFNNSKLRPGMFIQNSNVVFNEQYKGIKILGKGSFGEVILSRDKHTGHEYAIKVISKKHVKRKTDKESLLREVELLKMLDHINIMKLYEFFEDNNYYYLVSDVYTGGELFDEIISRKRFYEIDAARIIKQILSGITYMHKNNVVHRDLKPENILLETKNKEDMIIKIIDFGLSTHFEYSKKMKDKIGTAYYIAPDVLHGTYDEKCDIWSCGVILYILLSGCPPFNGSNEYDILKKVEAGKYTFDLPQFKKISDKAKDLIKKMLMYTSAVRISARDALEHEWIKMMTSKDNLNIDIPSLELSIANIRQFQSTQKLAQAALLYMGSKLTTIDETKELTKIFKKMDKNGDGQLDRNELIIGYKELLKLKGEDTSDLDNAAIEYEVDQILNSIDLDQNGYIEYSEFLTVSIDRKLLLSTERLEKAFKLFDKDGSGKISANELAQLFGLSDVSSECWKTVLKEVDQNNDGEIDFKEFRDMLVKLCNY

Plasmodium falciparum protein kinase 6 (PK6, PF3D7_1337100), sequence (Q8IDW1 1-305): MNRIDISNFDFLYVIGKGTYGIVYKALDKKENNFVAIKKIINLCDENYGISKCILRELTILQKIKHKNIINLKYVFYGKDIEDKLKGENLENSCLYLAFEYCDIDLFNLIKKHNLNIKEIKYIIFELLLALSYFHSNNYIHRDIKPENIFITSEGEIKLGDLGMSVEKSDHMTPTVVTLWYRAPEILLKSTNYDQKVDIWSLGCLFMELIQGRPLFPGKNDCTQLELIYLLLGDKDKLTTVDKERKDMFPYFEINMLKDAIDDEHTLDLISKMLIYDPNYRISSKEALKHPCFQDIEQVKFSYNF
Calcium-dependent protein kinase 1 (Plasmodium falciparum (isolate 3D7)), sequence (P62344 whole entry, looked up): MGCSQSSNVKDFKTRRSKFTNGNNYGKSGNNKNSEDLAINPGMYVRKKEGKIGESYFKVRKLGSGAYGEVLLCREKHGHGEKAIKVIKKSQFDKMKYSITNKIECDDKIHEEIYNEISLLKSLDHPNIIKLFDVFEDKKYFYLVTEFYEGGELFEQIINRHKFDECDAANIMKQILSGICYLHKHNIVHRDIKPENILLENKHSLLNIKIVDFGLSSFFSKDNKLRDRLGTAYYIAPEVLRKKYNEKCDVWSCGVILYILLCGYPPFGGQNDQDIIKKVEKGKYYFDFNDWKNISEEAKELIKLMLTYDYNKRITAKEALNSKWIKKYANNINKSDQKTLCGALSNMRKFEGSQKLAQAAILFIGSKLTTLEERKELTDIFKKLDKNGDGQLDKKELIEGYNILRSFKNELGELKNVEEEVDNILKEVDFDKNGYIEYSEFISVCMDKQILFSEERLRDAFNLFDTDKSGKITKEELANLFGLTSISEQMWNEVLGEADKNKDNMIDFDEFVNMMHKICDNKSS
Protein kinase 7 (PK7), Plasmodium falciparum 3D7 (PF3D7_0213400), sequence (Q7YTF7 1-343): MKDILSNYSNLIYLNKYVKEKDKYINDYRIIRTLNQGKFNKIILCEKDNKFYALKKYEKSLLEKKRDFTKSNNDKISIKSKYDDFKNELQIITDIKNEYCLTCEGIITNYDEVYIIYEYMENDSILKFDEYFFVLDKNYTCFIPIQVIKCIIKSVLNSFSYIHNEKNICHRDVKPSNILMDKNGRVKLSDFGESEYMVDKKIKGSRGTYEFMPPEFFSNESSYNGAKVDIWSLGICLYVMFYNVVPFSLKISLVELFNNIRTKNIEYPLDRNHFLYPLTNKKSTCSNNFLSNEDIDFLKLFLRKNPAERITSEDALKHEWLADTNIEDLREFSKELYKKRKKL
L-lactate dehydrogenase (Plasmodium falciparum (isolate CDC / Honduras)), sequence (Q27743 whole entry, looked up): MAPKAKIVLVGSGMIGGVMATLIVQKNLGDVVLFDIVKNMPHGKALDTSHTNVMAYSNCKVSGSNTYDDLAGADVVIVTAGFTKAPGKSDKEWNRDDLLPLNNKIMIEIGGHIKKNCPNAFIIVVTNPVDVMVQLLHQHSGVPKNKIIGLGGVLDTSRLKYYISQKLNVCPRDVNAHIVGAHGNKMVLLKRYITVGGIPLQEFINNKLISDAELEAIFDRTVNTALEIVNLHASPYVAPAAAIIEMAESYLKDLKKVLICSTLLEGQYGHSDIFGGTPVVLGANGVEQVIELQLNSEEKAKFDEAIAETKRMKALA

Row | SMILES | growth inhibition [1] | inhibition [2] | inhibition [3] | growth inhibition [4] | outcome [5] | outcome [6] | outcome [7] | outcome [8]
1 | Nc1nc(N)c2cc(N(Cc3ccccc3)Cc3ccccc3)ccc2n1 | 88% (active) | 69% (active) | 3% | 99% (active) | inactive | inactive | inactive | inactive
2 | Cc1cc(Nc2cccc(C(F)(F)F)c2)nc(N)n1 | 24% | 5% | 1% | 98% (active) | inactive | inactive | inactive | inactive
3 | COc1cc(C)nc2ccc(NC(=O)c3cc([N+](=O)[O-])cc([N+](=O)[O-])c3)cc12 | 94% (active) | -2% | 2% | 102% (active) | inactive | inactive | inactive | inactive
4 | CC(Oc1ccc(NC(=O)c2cccs2)cc1)C(=O)c1ccc(Cl)cc1 (stereo not drawn) | 83% (active) | -1% | 1% | 92% (active) | inactive | inactive | inactive | inactive
5 | COC(=O)c1cccc(NC(=O)NC2CCN(c3ccnc(NCc4ccc(F)cc4)n3)CC2)c1 | 39% | 29% | 5% | 93% (active) | inactive | inactive | inactive | inactive
6 | CCCCCCN=C(N)c1ccc2nc(-c3ccc(O)cc3)[nH]c2c1 | 99% (active) | -3% | 1% | 100% (active) | inactive | inactive | inactive | inactive
7 | Fc1ccc2nc(-c3cccc(-c4ccc(CNCC5CCCO5)cc4)c3)[nH]c2c1 (stereo not drawn) | 98% (active) | 36% | 0% | 101% (active) | inactive | inactive | inactive | inactive
8 | COc1cc(NC(=O)/C=C/c2cc3ccccc3n2C)ccc1OCCN(C(C)C)C(C)C | 68% (active) | 16% | 4% | 99% (active) | inactive | inactive | inactive | inactive
9 | O=C(c1cc(-c2ccco2)[nH]n1)N1CCN(S(=O)(=O)c2ccc(Br)cc2)CC1 | 90% (active) | 1% | -5% | 95% (active) | inactive | inactive | inactive | inactive
10 | CC(C)c1ccc(CN2CCC(CNC(=O)c3cc(-c4ccccc4F)cs3)C2)cc1 (stereo not drawn) | 29% | 32% | 5% | 101% (active) | inactive | inactive | inactive | inactive
11 | CNCCNCc1ccc(-c2ccc(-c3nc4c(C)cccc4[nH]3)s2)cc1 | 26% | 16% | 5% | 97% (active) | inactive | inactive | inactive | inactive
12 | CC1(C)N=C(N)N=C(N)C1c1ccc(Cl)c(Cl)c1 (stereo not drawn) | 0% | 47% | -6% | 95% (active) | inactive | inactive | inactive | inactive
13 | CCc1cn(CCOC)c2ccc(C(=O)N[C@@H](Cc3ccccc3)[C@H](O)CNC(C)(C)CCCC(C)C)cc12 | 98% (active) | 35% | 1% | 98% (active) | inactive | inactive | inactive | inactive
14 | CC(C)(C)NS(=O)(=O)c1cc(C(=O)N2CCC(CCN3CCC(O)(c4cccc(C(F)(F)F)c4)CC3)(c3cccc(F)c3)CC2)c(Cl)cc1F | 55% (active) | 15% | -6% | 88% (active) | inactive | inactive | inactive | inactive
15 | Cc1cc2nc(-c3ccc(C(=O)NCc4ccc(C(C)(C)C)cc4)cc3)[nH]c2cc1C | 59% (active) | 3% | -3% | 101% (active) | inactive | inactive | inactive | inactive
16 | CN1CCN(Cc2cc(NC(=O)c3ccc(-c4ccc(Cl)cc4Cl)cc3)ccc2-c2ccccc2)CC1 | 21% | 52% (active) | 3% | 95% (active) | inactive | inactive | inactive | inactive
17 | O=C(Cn1nc(Br)nc1[N+](=O)[O-])NCC1CCCCC1 | 57% (active) | -8% | -5% | 96% (active) | inactive | inactive | inactive | inactive
18 | Cc1c(-c2ccc3c(c2)C(NCCCN2CCCCC2)CC3)cnc(N)c1C (stereo not drawn) | 3% | 4% | -3% | 97% (active) | inactive | inactive | inactive | inactive
19 | O=C(CCc1ccccc1)NC(c1ccc(Cl)cc1)c1ccc2cccnc2c1O (stereo not drawn) | 49% | 59% (active) | 2% | 95% (active) | inactive | inactive | inactive | inactive
20 | CC(C)C[C@H](NC(=O)c1cc2ccccc2s1)C(=O)N[C@H]1CCN(Cc2ccc(OC[C@@H]3CCCN3C)c(Cl)c2)C1 | 81% (active) | 83% (active) | -4% | 101% (active) | inactive | inactive | inactive | inactive
21 | Cc1ccc2c(c1)c(-c1ccccc1)c(-c1ccccc1)n2CC(O)CN1CCN(CC=Cc2ccccc2)CC1 (stereo not drawn) | 98% (active) | 0% | 6% | 98% (active) | inactive | inactive | inactive | inactive
